A short description of assay [1]: Tanguay_ZF_120hpf_TRUN_legacy: (Legacy) Oregon State University Tanguay Lab 120 Hour Post-fertilization zebrafish Assay for Truncated Body (AID 2283655). An outline of the steps:
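Tropical 5D wild-type embryos, dechorionated with pronase at 4 hpf, were placed singly in wells at 6 hpf and statically exposed at 28C until 120 hpf, final DMSO 0.64%. Truncated body was scored present/absent by brightfield microscopy.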

The nature of assay [2]: Tanguay_ZF_120hpf_NC_legacy: (Legacy) Oregon State University Tanguay Lab 120 Hour Post-fertilization zebrafish Assay for Notochord and Tail Malformation (AID 2283656). The method, boiled down: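 Binary notochord-distortion calls, made by brightfield inspection, form the read-out; activity is fitted in the positive direction against DMSO. Exposure ran statically from 6 to 120 hpf at 28C with 0.64% DMSO.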

The test system of assay [3] is Thyroperoxidase (TPO), gene 54314. The assay is described as follows: CCTE_Simmons_AUR_rTPO: CCTE's Amplex UltraRed Assay for Thyroperoxidase (TPO) Inhibition, Simmons Lab (AID 2283662).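 As to AC50: potency for loss of signal meaning inhibition of peroxidase activity.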 An outline of the steps: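 Rat thyroid microsomal TPO + 25 uM AUR in 200 mM K phosphate; cpd 5 nM–87.5 uM [final], 8 conc, 0.5% DMSO; 300 uM H2O2 starts rxn; 37C dark 30 min; endpoint FI 544/590 nm; n=3.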

Assay [4] in a line: CCTE_Simmons_CellTiterGLO_HEK293T: Viability Assessment in CCTE's Assays for Thyroperoxidase (TPO) Inhibition, Simmons Lab (AID 2283665).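 As to AC50: cells exposed to compound for 24 h before readout; actives reduce ATP signal below DMSO vehicle meaning cytotoxicity.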 An outline of the steps: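 ATP depletion measured in HEK293T cells after 24 h dosing (8 concentrations, 5 nM–87.5 uM final; DMSO 0.5%) using CellTiter-Glo luminescence; curves fit for loss of signal against DMSO baseline.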
A general note: ATP-based viability assays read luminescence as a measure of living cells.

The nature of assay [5]: CEETOX_H295R_MTT_cell_viability: Viability Assessment in the CeeTox HT-H295R MTT Assay (AID 2283718; active = hit-call score of the fitted dose curve at least 0.9, where 1 is the maximum; inactive = score below 0.9). An outline of the steps:
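Human H295R adrenal cells, prestimulated 48 h with 10 uM forskolin, were exposed 48 h to chemicals in 0.1% DMSO. Viability was measured in the same wells by MTT (0.5 mg/ml, 4 h, 37 C), absorbance 570/650 nm, as percent of controls.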

A short description of assay [6]: Tanguay_ZF_120hpf_ActivityScore_legacy: (Legacy) Oregon State University Tanguay Lab 120 Hour Post-fertilization zebrafish Assay Score for Activity (AID 2283742). The method, boiled down:
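Dechorionated 5D embryos, one per well, static exposure 6–120 hpf, 28C, sealed and dark; final DMSO 0.64% (vol/vol). Brightfield binary scoring of mortality plus 18 endpoints; gain-of-signal fit versus DMSO baseline.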

Assay [7] deals with Luciferin 4-monooxygenase (Photinus pyralis) (UniProt P08659). As to the kind of experiment: CCTE_Simmons_QuantiLum_inhib_2: CCTE's Firefly Luciferase Inhibition Assay, Simmons Lab (AID 2283767).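 As to AC50: potency for inhibitors that lower luciferase luminescence relative to DMSO.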 An outline of the steps:
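Eight-point titrations of each chemical, 5 nM–87.5 uM final in 0.5% DMSO, were run in three biological replicates against recombinant luciferase for 30 min at 37C. Bioluminescence signal loss, read on reagent injection, gave the inhibition endpoint.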

Assay [8] can be described thus: Tanguay_ZF_120hpf_TR_legacy: (Legacy) Oregon State University Tanguay Lab 120 Hour Post-fertilization zebrafish Assay for Touch Response (AID 2283667). An outline of the steps: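 Binary touch-response call at 120 hpf, analysed as gain of signal versus DMSO baseline. Wild-type 5D larvae, static exposure at 28C, 0.64% DMSO final; 5uM trimethyltin chloride as positive control.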

Assay [9] in a line: CCTE_Padilla_ZF_144hpf_TERATOSCORE: (Legacy) CCTE's 144 Hour Post-fertilization zebrafish Assay Teratoscore, Padilla Lab (AID 2283679; active = hit-call score of the fitted dose curve at least 0.9, where 1 is the maximum; inactive = score below 0.9;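 also: zebrafish embryos with chorions exposed by immersion from 6-8 hpf to 5 dpf with daily renewal; teratogenicity score from eye scoring of death hatching and malformations at 144 hpf; higher score means more developmental defects relative to DMSO baseline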). The method, boiled down: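 Larvae scored by eye at 144 hpf for death, hatching and malformations after a day in clean Hanks'. Before that, daily-renewed exposure at 80 uM (0.4% DMSO, 26C) from roughly 6-8 hpf through 5 dpf, 4 embryos per chemical.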

Assay [10] in a line: STM_H9_OrnithineISnorm_perc: Stemina devTOX quickPredict H9 human embryonic stem cell (hESC)-based Assay for Ornithine (ORN) Metabolite Biomarker, Normalized (AID 2283712; active = hit-call score of the fitted dose curve at least 0.9, where 1 is the maximum; inactive = score below 0.9;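 also: ornithine released into spent medium during last day measured by mass spectrometry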). The method, boiled down: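 Metabolite endpoint from spent media of pluripotent H9 cells treated 72 h with daily re-feeding; ornithine measured by UPLC-HRMS against its 13C spike-in and referenced to the median 0.1% DMSO vehicle response.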

The nature of assay [11]: STM_H9_CystineISnorm_perc: Stemina devTOX quickPredict H9 human embryonic stem cell (hESC)-based Assay for Cystine (CYSS) Metabolite Biomarker, Normalized (AID 2283713; active = hit-call score of the fitted dose curve at least 0.9, where 1 is the maximum; inactive = score below 0.9). The method, boiled down:
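Normalized cystine level in conditioned medium from the final 24h of a 72h treatment of pluripotent H9 cells (daily media and compound renewal). Quantified by UPLC-HRMS with C13-labeled internal standard; scaled to median of 0.1% DMSO vehicle wells.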

A short description of assay [12]: STM_H9_OrnCyssISnorm_ratio: Stemina devTOX quickPredict H9 human embryonic stem cell (hESC)-based Assay for Ornithine (ORN):Cystine (CYSS) Ratio (AID 2283714). An outline of the steps:
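UPLC-HRMS of spent media: ORN/CYSS ratio of internal-standard-normalized percentages, DMSO (0.1%) baseline. Pluripotent H9 hESCs, 72h exposure, daily re-dosing with fresh media; last 24h media collected.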

Assay [13] in a line: ArunA_NOG_NucleusCount: ArunA Biomedical's Neurite Outgrowth (NOG) Assay for Nucleus Count (AID 2283756). An outline of the steps: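 Viable neuron count, from Hoechst nuclei passing size and intensity gates, imaged at 20x on differentiated H9-derived human neurons. Exposure lasted 48 h from seeding; activity was scored relative to DMSO.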
Assay [14] can be described thus: ArunA_NOG_NeuriteLength: ArunA Biomedical's Neurite Outgrowth (NOG) Assay for Neurite Length (AID 2283757). The method, boiled down:
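Total neurite length per neuron, from traced βIII-tubulin-labelled processes longer than 10 um on viable Hoechst-gated cells, was scored as decrease from DMSO. Cells were hESC (H9)-derived neurons given 48 h chemical exposure immediately after seeding.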

Assay [15] is described as follows: ArunA_NOG_NeuritesPerNeuron: ArunA Biomedical's Neurite Outgrowth (NOG) Assay for Neurites Per Neuron (AID 2283758). The method, boiled down: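 Differentiated human H9-derived neurons exposed to chemicals for 48 h from seeding, then stained with Hoechst and βIII-tubulin/DyLight 488. Automated imaging counted neurites (processes >10 um) per valid neuron; loss of signal versus DMSO scored.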

Assay [16] is described as follows: ArunA_NOG_BranchPointsPerNeurite: ArunA Biomedical's Neurite Outgrowth (NOG) Assay for Branch Points Per Neurite (AID 2283759). The method, boiled down:
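Automated image analysis traced neurites (processes >10 um) from valid cell bodies after Hoechst and βIII-tubulin staining. hNN cells from H9 embryonic stem cells, 48 h exposure. Fitted bidirectionally against DMSO.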

“And” between values parts separate entries of the source, which are not always exact repeats. Identical values can stand only once. Results filed as inconclusive are left out. The source made the active and inactive calls. The calls were made as follows, unless noted: active = hit-call score of the fitted dose curve at least 0.9, where 1 is the maximum; inconclusive = response in the unintended direction; inactive = score below 0.9.

Luciferin 4-monooxygenase (Photinus pyralis), sequence (P08659 whole entry, looked up): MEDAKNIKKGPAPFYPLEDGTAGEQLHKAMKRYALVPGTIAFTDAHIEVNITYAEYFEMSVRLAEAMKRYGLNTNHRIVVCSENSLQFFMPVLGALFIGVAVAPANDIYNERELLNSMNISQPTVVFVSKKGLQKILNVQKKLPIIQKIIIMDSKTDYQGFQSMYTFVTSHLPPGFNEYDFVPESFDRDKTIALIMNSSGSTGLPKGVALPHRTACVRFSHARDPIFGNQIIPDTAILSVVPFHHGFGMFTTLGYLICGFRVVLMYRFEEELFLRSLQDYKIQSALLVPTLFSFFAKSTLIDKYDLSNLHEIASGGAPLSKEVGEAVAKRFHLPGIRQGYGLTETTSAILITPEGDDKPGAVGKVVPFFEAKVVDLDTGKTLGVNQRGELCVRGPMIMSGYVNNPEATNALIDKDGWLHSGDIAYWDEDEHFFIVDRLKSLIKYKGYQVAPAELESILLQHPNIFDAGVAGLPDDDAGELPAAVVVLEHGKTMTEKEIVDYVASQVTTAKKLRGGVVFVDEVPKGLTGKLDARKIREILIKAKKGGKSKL

As for `CC(C)(C)c1ccccc1O`, the call in [1], in assay [2], in assay [3], in [5], in assay [6] and in [7] was inactive. In addition, the AC50 – broadly, the concentration at which the activity in the assay is half-maximal – in [4] is 55.4 µM (active).

As to `CCCCCCCCCCCCc1cccc(S(=O)(=O)O)c1`, the molecule was classed as inactive in [1], in [2], in [8], in [6] and in [7]. In addition, the AC50 is 39.4 µM (active) in assay [3], 30.4 µM (active) in assay [4] and 53 µM (active) in [9].

Regarding `COC(=O)Nc1cccc(OC(=O)Nc2cccc(C)c2)c1`, the half-maximal activity concentration (AC50) in [3] was 0.398 µM (active); in assay [7], 9.99 µM (active). Further, the molecule was classed as inactive in [4] and in assay [5].

For the molecule `N#Cc1cccnc1`, the molecule was classed as inactive in assay [2], in assay [8] and in assay [6].

For `N#CS`, the concentration at half-maximal activity (AC50) in assay [3] was 10.6 µM (active) and 8.87 µM (active). In addition, the molecule was classed as inactive in [4], in assay [10], in assay [11] and in assay [7].

In the case of `O=C(N[C@H]1CN2CCC1CC2)c1ccc2c(c1)OCCO2`, the molecule was called inactive in assay [1], in assay [2] and in assay [6].

With `Oc1cc(Cl)c(Cl)cc1Cl`, the outcome in assay [1], in assay [2] and in assay [8] was inactive. Moreover, the AC50 in assay [9] was 5.5 µM (active); in [6] it was 32.1 µM (active).

Consider `COc1ccc(N)cc1`, for which the AC50 in assay [3] was 1.44 µM (active); in assay [4] it was 4.71 µM (active). The outcome in assay [5] and in [7] was inactive.

With `O=C1c2ccccc2C(=O)C1C(=O)C(c1ccccc1)c1ccc(Cl)cc1` (stereo not drawn), the values for the AC50 in assay [3] and in [4] were 32.4 µM (active) and 36.4 µM (active), respectively. The outcome in [7] was inactive.

Consider `CCCCCCCCCCCCOS(=O)(=O)O`, for which the AC50 in [3] was 28 µM (active) and 48.7 µM (active); in [4] it was 31.9 µM (active) and 92.3 µM (active). In addition, the result in [7] was inactive.

On to `O=c1[nH]c(=O)n(Cl)c(=O)n1Cl`, for which the molecule was called inactive in assay [3], in assay [4] and in assay [7].

As to `Nc1ccc(N)cc1`, the AC50 in [3] is 5.63 µM (active); in assay [4], 32 µM (active); in assay [7] it was 13.9 µM (active).

Turning to `Nc1ncn[nH]1`, the AC50 in assay [3] was 2.24 µM (active). Also, the molecule was classed as inactive in [4], in assay [10], in assay [11], in assay [12], in [13] and in [14]. The call in assay [15], in assay [16] and in assay [7] was inactive.

For `O=C(NC(=O)c1c(F)cccc1F)Nc1ccc(Cl)cc1`, in assay [3], the AC50 was 25.4 µM (active). Further, the outcome in assay [4] and in assay [7] was inactive.

`Clc1cccc(Cl)c1Cl`: the call in assay [1], in assay [2] and in [8] was inactive. Moreover, the AC50 in assay [6] was 0.00446 µM (active).
